High-throughput results (PubChem BioAssay)
A selection: hits, their analogues and other compounds. The true share with any hit is near 1.2%.
Akt phos inh – inhibitors of Akt phosphorylation; Neuro2A IGF-stimulated pAkt S473 HTRF, 20 min; hits give low values; activity change, % for hits at 50 µM; 0.32% of 360,000 active; in the data active means activity change below about -80%; inconclusive means mostly about -51% to -80%; further: on the % scale 0 is the no-effect control and ±100 the full control effect
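Neuro2A cells (4,500/well, DMEM with 0.5% FBS) were treated with compound at a single 50 µM final concentration, stimulated with 6 nM IGF for 20 min at 37 °C, and lysed. Phospho-Akt Ser473 was read by HTRF as 665/615 ratio ×10^4.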
RXFP1 antag – antagonists of human relaxin receptor RXFP1; Q9HBX9; HEK293-RXFP1, relaxin-stimulated cAMP HTRF, 30 min; hits give low values; activity change, negative = inhibition, % at 57.5 µM; 0.59% of 350,000 active;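 active means activity change of -60% or lower, but not beyond a set lower limit; inconclusive means change between -60% and -40%, or beyond the set limit; inactive means change above -40%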; further: on the % scale 0 is the no-effect control and ±100 the full control effect
Target sequence (Q9HBX9 whole entry, looked up): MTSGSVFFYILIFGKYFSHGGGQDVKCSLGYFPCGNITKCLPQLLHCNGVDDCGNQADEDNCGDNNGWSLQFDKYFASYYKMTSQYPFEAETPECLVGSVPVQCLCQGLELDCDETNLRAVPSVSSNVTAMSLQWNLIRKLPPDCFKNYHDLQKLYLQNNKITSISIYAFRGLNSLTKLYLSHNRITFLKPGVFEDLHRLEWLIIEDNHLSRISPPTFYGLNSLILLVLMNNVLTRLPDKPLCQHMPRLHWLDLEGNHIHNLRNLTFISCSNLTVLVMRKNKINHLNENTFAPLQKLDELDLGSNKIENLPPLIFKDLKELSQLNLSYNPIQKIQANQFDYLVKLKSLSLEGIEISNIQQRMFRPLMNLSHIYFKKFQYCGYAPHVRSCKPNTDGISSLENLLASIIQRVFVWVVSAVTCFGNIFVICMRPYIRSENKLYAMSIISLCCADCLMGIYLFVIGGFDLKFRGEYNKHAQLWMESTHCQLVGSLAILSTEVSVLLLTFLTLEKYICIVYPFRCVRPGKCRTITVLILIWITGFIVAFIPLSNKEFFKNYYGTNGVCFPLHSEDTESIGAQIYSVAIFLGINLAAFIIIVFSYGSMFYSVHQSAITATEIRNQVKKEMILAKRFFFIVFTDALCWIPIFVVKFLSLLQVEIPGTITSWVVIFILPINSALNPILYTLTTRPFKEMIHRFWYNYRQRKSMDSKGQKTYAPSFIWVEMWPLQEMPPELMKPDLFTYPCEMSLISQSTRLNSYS
gsp antag – gsp mutant antagonism. gsp-mutant cells, cAMP HTRF, 30 min. 0.4% of 340,000 active. Potency, µM (highest dose often 76.9 µM), inactives show at the top dose activity change, negative = inhibition, actives largely listed as inhibitors. AID 624288; calls by dose curve; cell line not stated here;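 further: intracellular cAMP measured with PDE inhibitor Ro 20-1724 present during compound exposure; potency means the concentration at half of the fitted maximal effect; on the % scale 0 is the no-effect control and ±100 the full control effect; nearly all actives have a fitted effect of over 65% in size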
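HTRF cAMP read-out (cAMP-d2 plus anti-cAMP antibody-K in lysis buffer, 30 min RT). Before lysis, cells are exposed to compounds with […] for 30 min at 37C in DPBS containing Ca/Mg, BSA and Tween 20.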
gsp agonist – agonists of gsp mutant (McCune-Albright syndrome) | gsp mutant cells, cAMP HTRF, 30 min | Potency, µM (doses to about 76.9 µM), for inactives: at the top dose activation (cAMP increase), actives largely listed as activators | 0.13% of 340,000 active; active means well fitted activation curve with a large enough effect; inconclusive means small, poorly fitted or top-dose-only effect, or another doubt; inactive means no such curve, though single readings can be large or run the other way; cell line not stated here;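 further: phosphodiesterase inhibitor Ro 20-1724 added with compounds to block cAMP breakdown; potency means the concentration at half of the fitted maximal effect; nearly all actives have a fitted effect of over 60% in size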
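Cells stably selected in G418 were plated at 2000/well, grown 16-24 hr, then given compounds in DMSO with the PDE inhibitor […] (300 uM solution added) for 30 min at 37C; cAMP was read by HTRF.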
RXFP1 ag – activates the human relaxin receptor RXFP1 | 0.3% of 370,000 active | AID 2676 | Q9HBX9 | Potency, µM (series often up to 57.5 µM), without a hit: at the highest dose activation, hits mostly activators | HEK293T-RXFP1 cAMP TR-FRET, 30 min; response scale: percent of porcine relaxin response, buffer zero; active means well fitted activation curve with a large enough effect; inconclusive means small, poorly fitted or top-dose-only effect; further: potency means the concentration at half of the fitted maximal effect; on the % scale 0 is the no-effect control and ±100 the full control effect; nearly all actives have a fitted effect of over 60% in size
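cAMP rise read by TR-FRET after 30 min, 37C compound exposure (up to 58 uM) in RXFP1-transfected HEK293 cells with Ro 20174 present. EC50 from Hill-equation fits, with 29 nM porcine relaxin as 100% and buffer as basal.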
Active calls of the source: *; i = inactive; ? = inconclusive; . = not tested or not shown; [ ] = dose if it differs, or a comment.

SMILES | Akt phos inh | RXFP1 antag | gsp antag | gsp agonist | RXFP1 ag
COc1ccccc1CNC(=O)c1cc2ccc3ccc(C)[nH]c3c2n1 | . | . | . | . | -2%
C[C@H](Cc1ccccc1)Nc1ncnc2c1ncn2[C@@H]1O[C@H](CO)[C@@H](O)[C@H]1O | i | . | -7% | . | 11µM*
CCc1ccc(OC(C)C(=O)N2CCC(c3nc4ccccc4o3)CC2)cc1 (stereo unspecified) | . | ? | . | . | -1%
CCOC(=O)c1c(C)[nH]c(C)c1S(=O)(=O)N(C)CC(=O)Nc1ccc(C)cc1Br | . | . | . | . | -1%
CC(OC(=O)CCN=C1NS(=O)(=O)c2ccccc21)C(=O)Nc1ccc(N(C)C)cc1 (stereo unspecified) | i | . | 7.1µM* | -27% | -1%
Cc1cccc2nc(-c3cccnc3)c(Nc3ccc(C(C)C)cc3)n12 | . | -88* | . | . | 0%
CCC(C)(C)n1nnnc1C(c1ccc(OC)c(OC)c1)N1CCN(c2ccccc2)CC1 (stereo unspecified) | -105%* | 1 | -10% | -10% | 0%
COc1ccc(-n2ncc(Cl)c(Cl)c2=O)cc1 | i | -14 | -13% | -1%[15.4 µM] | 5%
Cc1csc(NC(=O)c2cc3ccccc3o2)n1 | i | -10 | -6% | -2% | -1%
Cc1cc(C)c(C)c(S(=O)(=O)N2CCN(c3ccccn3)CC2)c1C | i | -26 | -7% | 17% | 0%
COc1ccccc1NC(=O)COc1ccc(-c2nn(C)c(=O)c3ccccc23)cc1 | i | -1 | 28µM* | 23%[15.4 µM] | 0%
CN(C)/C=C/c1oc2ccc(O)cc2c1[N+](=O)[O-] | i | -5 | 28µM* | 21%[15.4 µM] | 1%
CC(C)(CNC(=S)NCCc1ccccc1)CNC(=S)NCCc1ccccc1 | i | -3 | 35µM* | -3% | 1%
CC[C@@H](C)[C@H](NC(=O)OC(C)(C)C)c1nnc(S(=O)(=O)Cc2cc(C)ccc2C)o1 | -127%* | ? | 16% | 19% | 0%
Cn1c(=O)c2c(ncn2CCC(=O)N/N=C/c2cccnc2)n(C)c1=O | i | 5 | 1% | 42%[15.4 µM] | 16µM*
CN1CCN(c2ccc(-c3cc(O)c4ncccc4c3)cc2)CC1 | . | . | . | . | 0%
CCn1c(C)nc2cc(C(=O)NNS(=O)(=O)c3c(C)c(C)cc(C)c3C)ccc21 | -120%* | 3 | 1% | -7% | 0%
COc1ccc([N+](=O)[O-])cc1NC(=O)COC(=O)Cc1cc(OC)c(OC)c(OC)c1 | i | 2 | 50µM* | 7% | 1%
Cn1cc(S(C)=O)c(=O)c2ccc(F)cc21 (stereo unspecified) | . | -15 | . | . | .
COc1ccc(-n2c(=S)[nH]c3cc(C(=O)NCc4ccc(F)cc4)ccc3c2=O)c(OC)c1 | i | -17 | 25µM* | 7%[15.4 µM] | 0%
CCOC(=O)c1ccc(NC(=O)Cn2cc(C(=O)c3ccc(CC)cc3)c(=O)c3ccc(C)nc32)cc1 | . | 0 | . | . | 32µM*
CC(C)NCCCC1(C(N)=O)c2ccccc2-c2ccccc21 | . | -3 | . | . | .
Cc1cccc(NC(=O)CSc2c3c(nc4ccccc24)CCC3)n1 | i | -2 | -3% | ? | 2%
CC(Sc1oc(-c2cccs2)nc1S(=O)(=O)c1ccccc1)c1ccccc1 (stereo unspecified) | . | -17 | . | . | -5%
CCOC(=O)c1ccccc1NC(=O)CSc1nc2c(c(=O)n(C)c(=O)n2C)n1C | . | . | . | . | 0%
SMILES | Akt phos inh | RXFP1 antag | gsp antag | gsp agonist | RXFP1 ag
Cc1cccc(C)c1NS(=O)(=O)c1ccc(NC(=O)c2ccc(Cl)c([N+](=O)[O-])c2)cc1 | i | -17 | 25µM* | ? | 2%
CCc1cc2cc3c(cc2nc1SCC(=O)Nc1cc(C)on1)OCO3 | i | -1 | 21% | ? | 28µM*
COc1ccc(-c2cc3nc(-c4ccccc4)cc(N4CCC(O)CC4)n3n2)cc1 | i | 2 | ? | 9%[15.4 µM] | 15%
COc1ccccc1NS(=O)(=O)c1cc(C)ccc1C | i | -11 | 6.3µM* | -21% | -1%
Cc1ccc(-c2onc(C)c2C)cc1S(=O)(=O)Nc1ccc(Cl)cn1 | . | -19 | . | . | 2%
COC(=O)CCCCC(CCSS/C(CCO)=C(\C)N(C=O)Cc1cnc(C)nc1N)SC(C)=O (stereo unspecified) | . | 2 | . | . | .
CCn1cc([N+](=O)[O-])c(C(=O)N2N=C(c3ccc4ccccc4c3)CC2c2ccccc2O)n1 (stereo unspecified) | i | 3 | ? | -28% | 2%
COCCCn1c(-c2ccccc2)nc2ccccc2c1=O | -121%* | -11 | -1% | -4% | 2%
S=C(N/N=C/c1cccs1)NC1CC2CCC1C2 (stereo unspecified) | i | -67* | 6% | -4%[15.4 µM] | 0%
Cc1cc(C)c(C#N)c(SCc2ccc(C#N)cc2)n1 | -92%* | -5 | 6%[15.4 µM] | 1% | 2%
COc1ccc2c(c1)c(CC(=O)OC/C=C(\C)CC/C=C(\C)CCC=C(C)C)c(C)n2C(=O)c1ccc(Cl)cc1 | . | 9 | . | . | .
COC(=O)c1c(NC(NC(C)=O)C(Cl)(Cl)Cl)sc2c1CCCC2 (stereo unspecified) | i | -74* | -23% | -9%[15.4 µM] | -4%
Cc1oc(-c2ccc(F)cc2)cc1-c1nn2c(-c3ccoc3C)nnc2s1 | -109%* | -15 | -1% | 1% | 2%
COc1ccc(Cc2nnc(SCC(=O)Nc3ccc(C)cc3C)[nH]c2=O)cc1 | i | 0 | -9% | -19% | 0%
O=C(CCC1N=C2c3ccccc3N=C(SCc3ccccc3F)N2C1=O)NCc1ccccc1 (stereo unspecified) | . | -24 | . | . | 4%
CC1CCCC(C)N1C(=O)Cn1nnc(-c2ccccc2)n1 (stereo unspecified) | i | 6 | 4% | 16µM* | 0%
CSc1nc2ccccc2n1CC(=O)Nc1cc(C(F)(F)F)ccc1N1CCOCC1 | -120%* | -6 | -12% | -20% | 2%
CSc1ccc(/C=N/NC(=O)C[n+]2ccccc2)cc1 | i | 6 | 4% | 20µM* | 0%
Clc1ccccc1CN(Cc1ccco1)Cc1nnnn1C1CCCC1 | i | -32 | 20µM* | -6% | 2%
Cc1ccc(-n2nc(CO)c(C(=O)NCCC(C)C)n2)cc1C | . | -37 | . | . | 0%
COc1ccc(-c2csc(NC(=O)CSc3n[nH]c(N)n3)n2)cc1 | i | -18 | -7% | 12%[15.4 µM] | 0%
COc1ccccc1CNC(=O)C1CCCN(c2nn3cc(-c4ccc(F)cc4)nc3s2)C1 (stereo unspecified) | . | 0 | . | . | 3%
C=CCn1c(N)c(C(=O)N2CCOCC2)sc1=S | i | -8 | 6% | 21% | 1%
COc1cc(C2c3c(-c4ccccc4O)n[nH]c3C(=O)N2Cc2ccco2)ccc1OCC(C)C (stereo unspecified) | . | -68* | . | . | 2%
COc1cc(/C=N/Nc2nc(-c3ccc(S(=O)(=O)N(C)C)cc3)cs2)ccc1O | i | -7 | 32µM* | -12% | 1%
Cc1coc2ccccc2c1=O | . | -2 | . | . | .
Nc1c(O)ccc2c1C(=O)c1ccccc1C2=O | i | -80* | 25µM* | -4% | -8%
